For 51 compounds, Percent Effect results are on record in ChEMBL document CHEMBL3988442, “University of Dundee, Small-Polar-MMV Screening Library” (2021).

In test [1] the target is T1, Aspartate--tRNA(Asp/Asn) ligase (Mycobacterium tuberculosis (strain ATCC 25618 / H37Rv)) (UniProt P9WFW3). Further: in the data most compounds retested in dose-response had high values.
T1 sequence (whole entry): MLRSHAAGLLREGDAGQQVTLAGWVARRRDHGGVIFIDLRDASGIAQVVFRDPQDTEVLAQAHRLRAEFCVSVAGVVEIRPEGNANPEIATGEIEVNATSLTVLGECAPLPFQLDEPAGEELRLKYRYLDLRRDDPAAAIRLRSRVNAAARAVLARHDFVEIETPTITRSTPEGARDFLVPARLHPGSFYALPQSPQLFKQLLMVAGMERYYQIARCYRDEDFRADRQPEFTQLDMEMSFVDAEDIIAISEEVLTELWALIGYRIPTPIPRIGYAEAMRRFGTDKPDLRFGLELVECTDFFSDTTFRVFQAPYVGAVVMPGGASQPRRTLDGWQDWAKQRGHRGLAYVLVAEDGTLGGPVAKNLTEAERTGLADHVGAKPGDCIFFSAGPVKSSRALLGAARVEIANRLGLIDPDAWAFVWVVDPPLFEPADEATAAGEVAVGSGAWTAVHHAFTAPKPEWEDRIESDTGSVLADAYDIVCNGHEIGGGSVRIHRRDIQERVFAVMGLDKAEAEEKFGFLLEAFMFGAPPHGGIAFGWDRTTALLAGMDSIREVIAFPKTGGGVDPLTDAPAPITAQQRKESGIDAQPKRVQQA
Nature of the test: Assay for Asp RNA synthetase-1 from Mycobacterium tuberculosis. It counts as functional. Details: scale not given: direction of the effect not stated beside the values. The following applies: 30 µM.

Test [2] has as its target Shiga toxin 2 (Escherichia coli O157:H7) (UniProt P09385+P09386). Nature of the test: E. coli 0.157:H7 Shiga Toxin SOP - stx2 screening assay. Details: scale not given: direction of the effect not stated beside the values. The class given is functional. Particulars: 30 µM.

`Cc1cc(CN2CCN(C(=O)Nc3cccnc3)CC2)on1`: the Percent Effect in test [1] was -2.97%; in test [2], 26.4%.

For the compound `Cc1cn2c(n1)CCC(NC(=O)c1nc(C)ncc1Cl)C2` (configuration not stated), the Percent Effect in test [1] was 1.79%; in test [2], 12.5%.

As to `O=C(c1ccoc1)N1CCC2(CC1)C(=O)Nc1ccccc12`, the Percent Effect in test [1] was -1.51%; in test [2], -2.64%.

Turning to `Cc1cccc(-c2noc(CN3CCc4nn(C)c(=O)cc4C3)n2)c1`, the Percent Effect in test [1] was 47.9%; in test [2], -21.4%.

Regarding `Cc1ccoc1C(=O)N1C[C@H]2CCC[C@@]2(COCc2ccncc2)C1`, the Percent Effect in test [1] is 6.22%; in test [2], -14.5%.

Turning to `COCCN(Cc1nc2c(cnn2C)c(=O)[nH]1)Cc1ccco1`, the figures for the Percent Effect in test [1] and in test [2] were 0.88% and 22.5%, respectively.

As for `O=C(COc1ccccc1)N1CCC[C@]2(C[C@H](OCC3CC3)CO2)C1`, the results for the Percent Effect in test [1] and in test [2] were 1.3% and -10.4%, respectively.

Turning to `Cc1[nH]ccc1C(=O)N1CCC(c2nnc(Cn3ccnc3)n2C)CC1`, the Percent Effect in test [1] is -1.28%; in test [2], -20.6%.

For the compound `Cc1cc(=O)[nH]c(CCNC(=O)C(c2ccc(F)cc2)N(C)C)n1` (configuration not stated), the Percent Effect in test [1] is -1.19%; in test [2] it was -71.7%.

For the compound `Cc1ccc(CN2CCC3(CC(C(=O)NCC4CC4)=NO3)C2)cc1C` (configuration not stated), the values for the Percent Effect in test [1] and in test [2] were 7.45% and -15.5%, respectively.

Consider `COc1ccc2nnc(CCCC(=O)NCc3cccn3C)n2n1`, for which the values for the Percent Effect in test [1] and in test [2] were -1.89% and -44.7%, respectively.

For `O=C(C1=CCCC1)N1CCO[C@H]2[C@@H](Oc3ccccn3)CC[C@@H]21`, the Percent Effect in test [1] was 0.28%; in test [2], -1.55%.

For `CCc1n[nH]c(C2CN(CCc3ccncc3)CCO2)n1` (configuration not stated), the Percent Effect in test [1] is -1.5%; in test [2] it was 11.6%.

Turning to `Cc1cnn(CC2CCCN2CC(=O)N(C)Cc2ccc(C)o2)c1` (configuration not stated), the Percent Effect in test [1] is 0.457%; in test [2] it was -11.2%.

Consider `O=C(Nc1cn[nH]c1)c1ccc(O)nc1`, for which the values for the Percent Effect in test [1] and in test [2] were -1.37% and 30.3%, respectively.

For the compound `Cc1nc(Nc2nnc(C)s2)cc(C2CCCN2C)n1` (configuration not stated), the Percent Effect in test [1] is 2.4%; in test [2], -26.6%.

Turning to `O=C(Cc1ccccn1)N1CCc2nc(-c3cnccn3)nc(O)c2C1`, the Percent Effect is -2.49% in test [1] and 4.64% in test [2].

Take `CCn1ncc2c1C(COC)CN(Cc1ccc(OC)cc1)C2` (configuration not stated): the Percent Effect in test [1] is -4.44%; in test [2], -3.46%.

On to `N#Cc1ccc(C(=O)N2CCC3(CC2)C(=O)Nc2ccccc23)cn1`, for which the Percent Effect amounted to 6.62% in test [1] and 1.52% in test [2].

As to `O=C(NCC(O)c1ccc(F)c(F)c1)c1cccnc1OCC(F)(F)F` (configuration not stated), the Percent Effect is -1.66% in test [1] and -9.04% in test [2].

In the case of `Cc1n[nH]c(C2CN(C(=O)CCc3ccco3)CCO2)n1` (configuration not stated), the figures for the Percent Effect in test [1] and in test [2] were 7.13% and -9.36%, respectively.

`CS(=O)(=O)NCc1nnc2n1CCN(CC1CC1)C2`: the Percent Effect in test [1] turned out to be 2.77%; in test [2] it was 4.81%.

As to `CC(=O)c1cc(CN2C[C@H]3CC[C@@H]2CN(S(=O)(=O)N(C)C)C3)cs1`, the Percent Effect in test [1] is -1.45%; in test [2] it was -57.1%.

With `CSCc1cccc(S(=O)(=O)N2CCC(C)CC2)c1`, the Percent Effect was -1.92% in test [1] and 4.74% in test [2].

Turning to `Cc1noc(C)c1CN(C)C(=O)NC1CCN(C2CC2)CC1`, the Percent Effect was -2.46% in test [1] and -7.45% in test [2].

For `CC(NC(=O)COc1nc(C(C)(C)C)no1)c1ccco1` (configuration not stated), the results for the Percent Effect in test [1] and in test [2] were -2.04% and 16.4%, respectively.

For `CC(Cn1cccn1)NC(=O)CCc1ccc(S(N)(=O)=O)cc1` (configuration not stated), the figures for the Percent Effect in test [1] and in test [2] were -2.91% and 11.3%, respectively.

In the case of `CCc1ccc(C(=O)N2CCCC(c3noc(CC)n3)C2)o1` (configuration not stated), the figures for the Percent Effect in test [1] and in test [2] were -2.33% and 10.6%, respectively.

Turning to `O=C(Nc1nncs1)NC1CCc2ccccc21` (configuration not stated), the Percent Effect was 1.46% in test [1] and -33.6% in test [2].

Consider `Cn1cnc2c1CCN(Cc1noc(-c3ccccc3)n1)C2`, for which the Percent Effect in test [1] was 3.96%; in test [2] it was 12.6%.

Turning to `CCc1ncc2c(n1)CN(Cc1nc(-c3ccsc3)no1)CC2`, the Percent Effect is -0.759% in test [1] and 13.8% in test [2].

For `CCc1nccn1C1CCCN(C(=O)c2csc(COC)n2)C1` (configuration not stated), the Percent Effect in test [1] is 4.12%; in test [2] it was -14.9%.

Consider `CC(C)N1CCC(CNCc2c[nH]nc2C(C)(C)C)C1` (configuration not stated), for which the Percent Effect was 7.32% in test [1] and 11.2% in test [2].

As to `CCN1CCC2(CC1)CC(NC(=O)NC)c1cc(C)ccc12` (configuration not stated), the Percent Effect is -5.21% in test [1] and -9.91% in test [2].

Regarding `Cc1nc(NC(=O)CNC(=O)c2c(F)cccc2Cl)n[nH]1`, the Percent Effect in test [1] is 6.53%; in test [2], 3.62%.

Turning to `Cc1cnn(CC2CCCCN2CCn2cncn2)c1` (configuration not stated), the values for the Percent Effect in test [1] and in test [2] were -2.34% and -38%, respectively.

For `CC(C(=O)N1CCCN(c2ccc(C#N)cc2)CC1)n1ccnc1` (configuration not stated), the Percent Effect is -2.92% in test [1] and 4.39% in test [2].

With `c1cnc2c(c1)cc([C@H]1CCCO1)n2CCN1CCCCC1`, the results for the Percent Effect in test [1] and in test [2] were -0.551% and -28.2%, respectively.

For the compound `COC(=O)[C@H](C)NC(=O)c1cc(-c2cccc(Cl)c2)no1`, the results for the Percent Effect in test [1] and in test [2] were 0.419% and 5.33%, respectively.

For `COc1ccc(CC(=O)N(C)Cc2nnc3ccccn23)cc1`, the Percent Effect in test [1] came out at 2.36%; in test [2] it was 2.4%.

On to `O=C(O)c1csc(S(=O)(=O)Nc2cccc(OC(F)F)c2)c1`, for which the Percent Effect in test [1] is -0.5%; in test [2] it was -13.1%.

With `c1cncc(COCc2nnc3n2CCN(Cc2ccsc2)C3)c1`, the Percent Effect in test [1] is -0.684%; in test [2], -54.6%.

Regarding `Cn1ccnc1N1CCN(C(=O)Cc2ccc(F)cc2)CC1`, the Percent Effect in test [1] was 3.25%; in test [2] it was -73%.

`O=C(C1CCOCC1)N1CC[C@H]2C[C@@H](c3ccncn3)O[C@@H]2C1`: the Percent Effect in test [1] is 1.69%; in test [2] it was -27.6%.

With `CC(C)CN1C[C@H]2CCN(Cc3cccnc3)CC[C@H]2S1(=O)=O`, the Percent Effect is -4.32% in test [1] and 4.22% in test [2].

As to `CC(C1CC1)N(C)C(=O)c1cnc(-c2ccc3c(c2)OCO3)s1` (configuration not stated), the Percent Effect is 3.36% in test [1] and -42.7% in test [2].

On to `COc1ncccc1CNC(=O)NCCNC(=O)c1ccco1`, for which the Percent Effect in test [1] was -10.1%; in test [2], -25%.

As for `Cc1cc(CNC(=O)N2CCCN(Cc3ccccc3)CC2)no1`, the Percent Effect in test [1] was -4.23%; in test [2], 9.91%.

Take `CCn1c(C)nnc1CN(C)C1CCN(CCCOC)C1` (configuration not stated): the Percent Effect in test [1] came out at 1.79%; in test [2], 7.8%.

As for `CN(C)S(=O)(=O)N1CCC2(COCc3cnc(-c4ccccc4)nc32)C1` (configuration not stated), the Percent Effect was -4.48% in test [1] and -12.6% in test [2].

For `CC1=N[C@@]2(CC[C@@H]3CN(CC(=O)N(C)C)C[C@@H]32)C(=O)N1CC(C)C`, the values for the Percent Effect in test [1] and in test [2] were -0.203% and -75.1%, respectively.
